± gives the standard deviation of the averaged measurements.

The subject of the test is (4S)-cis-verbenol A-neuron OSN class. In words: net action potential response of A-neuron (blank-subtracted) (spikes/s (Hz)); higher = stronger excitation. The settings on record: 10 µg on filter paper; neuron: A neuron (large spike amplitude). The protocol: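 Single sensillum recordings from antennal olfactory sensilla of live adult Ips typographus. Each compound was 10 µg in paraffin oil on filter paper, delivered as a 0.5 s puff. Net response = spikes in the first 0.5 s of response minus the 0.5 s pre-stimulus count, doubled to give Hz, with blank response subtracted. Values are for the large-spike A-neuron class of each of seven sensillum types that co-house the lanierone B-neuron; N = 1-4 sensilla, averaged.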
In the case of `C=CCc1ccc(OC)cc1` [Estragole], the “net action potential response” value is -2 ± 3.5.

With `O=Cc1ccccc1` [Benzaldehyde], the “net action potential response” value is 2 ± 6. On to `Cc1ccccc1` [Toluene], for which the “net action potential response” value was determined as 1.33 ± 6.4.

The record behind these values is the supplement of paper PMC11577813, “Eurasian spruce bark beetle detects lanierone using a highly expressed specialist odorant receptor, present in several functional sensillum types” (BMC Biology, 2024).
